Assay [1] deals with Thyrotropin receptor (Homo sapiens) (UniProt P16473). The assay is described as follows: qHTS assay to identify small molecule antagonists of the thyroid stimulating hormone receptor (TSHR) signaling pathway (AID 1259385; calls by dose curve; note: nearly all actives have a fitted effect of over 20% in size). Summed up: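 Antagonist mode: compound-treated TSHR-expressing HEK293 cells were stimulated with 1.5 ng/mL TSH (final) in presence of Ro20-1724 for 30 min at RT. HTRF cAMP detection after 1 h; each compound tested at 15 concentrations, triplicate.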
In general terms: Quantitative high-throughput screening tests each substance at several concentrations.

A short description of assay [2]: qHTS assay to identify small molecule agonists of the estrogen receptor alpha (ER-alpha) signaling pathway in the presence of an antagonist - cell viability counter screen (AID 1259386).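 Note: series mostly up to about 92 µM; cells exposed to compounds for 22 h at 37 °C before the viability read; nearly all actives have a fitted effect of over 30% in size.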 Put shortly: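 In this counter screen, compound effects on VM7Luc4E2 viability were tested in the presence of the antagonist ICI-182,780 at 10.0nM final. Compounds were dosed at 15 concentrations, exposure lasted 22hr, and the CellTiter-Fluor signal was read.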

Assay [3] concerns the target Progesterone receptor (Homo sapiens) (UniProt P06401). The assay is described as follows: qHTS assay to identify small molecule agonists of the progesterone receptor (PR) signaling pathway (AID 1346784; calls by dose curve; note: nearly all actives have a fitted effect of over 30% in size). Summed up:
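HEK 293T PR-UAS-bla reporter cells, 2% charcoal-stripped FBS; 6 hr settle at 37C/5% CO2, compound (DMSO) 16 hr, LiveBLAzer B/G FRET substrate 2 hr RT, fluorescence intensity read.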

The target is the same in assay [4]. Nature of the assay: qHTS assay to identify small molecule antagonists of the progesterone receptor (PR) signaling pathway (AID 1346795; active = well fitted inhibition curve with a large enough effect in the signal ratio in the repeat runs, not every such curve was filed as active; the % refers to the signal ratio; note: potency is the fitted concentration of half-maximal effect). Put shortly: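 Beta-lactamase reporter, HEK293T PR-UAS-bla line; 2% charcoal-stripped FBS; 6 hr pre-incubation, 37C/5% CO2. Compound + R5020 1 nM final, 16 hr. LiveBLAzer B/G FRET substrate, 2 hr RT; fluorescence intensity read.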

Assay [5] in a line: qHTS assay to identify small molecule antagonists of the progesterone receptor (PR) signaling pathway - cell viability counter screen (AID 1346798). Note: series mostly up to about 92 µM; nearly all actives have a fitted effect of over 50% in size. Summed up:
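Luminescence readout (CellTiter-Glo, 30 min, RT) of viability in PR-UAS-bla HEK293T cells exposed to compound and R5020 agonist for 16 hr at 37C, 5% CO2; run in the same wells as the beta-lactamase reporter read.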

A short description of assay [6]: qHTS assay to identify small molecule agonists of the progesterone receptor (PR) signaling pathway - cell viability counter screen (AID 1346799; calls by dose curve; note: nearly all actives have a fitted effect of over 45% in size). Put shortly: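 HEK293T PR-UAS-bla, 3,000 cells/well, 2% charcoal-stripped FBS; 6 h settle, compound 16 h at 37C/5% CO2; LiveBLAzer 2 h RT, then CellTiter-Glo 30 min RT, luminescence read.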
Assay [7] can be described thus: qHTS assay to identify small molecule antagonists of the TGF-beta/Smad signaling pathway - cell viability counter screen (AID 1346824). Note: nearly all actives have a fitted effect of over 50% in size. Summed up: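 Cytotoxicity counter-screen run in the same wells as the beta-lactamase Smad reporter read: CellTiter-Glo luminescence after 30 min at room temperature. HEK 293T SBE-bla cells had 5 hr compound exposure at 37 C with TGF-beta1 (0.25 ng/mL stock).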

Assay [8] is described as follows: qHTS assay to identify small molecule agonists of the TGF-beta/Smad signaling pathway - cell viability counter screen (AID 1346829). Note: top concentration of the series differs between compounds; nearly all actives have a fitted effect of over 45% in size. Summed up:
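SBE-bla HEK 293T cells plated overnight, compound exposure 5 hr at 37 C. Viability read in the same wells by CellTiter-Glo luminescence after 30 min at room temperature, following the beta-lactamase read.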

Assay [9] is described as follows: qHTS assay to identify small molecule agonists of the TGF-beta/Smad signaling pathway (AID 1346859; active = well fitted activation curve with a large enough effect in the signal ratio in the repeat runs, not every such curve was filed as active; the % refers to the signal ratio; note: series mostly up to about 77 µM). Summed up:
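Read-out: fluorescence at 460 and 530 nm (405 nm excitation) after a 2 hr room-temperature incubation with beta-lactamase FRET substrate. SBE-bla HEK 293T cells had been treated with test compounds for 5 hr at 37 C.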

For assay [10], the target named is Thyrotropin-releasing hormone receptor (Homo sapiens) (UniProt P34981). Nature of the assay: qHTS assay to identify small molecule antagonists of the thyrotropin-releasing hormone receptor (TRHR) signaling pathway (AID 1346877; active = well fitted inhibition curve with a large enough effect in the repeat runs, not every such curve was filed as active; note: series mostly up to about 51 µM). Put shortly:
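Kinetic fluorescence (3 min, 1 s resolution) following stimulation with TRH at 1 nM final; HEK293 cells bearing human TRHR; 5 min compound preincubation at RT; concentration-response over 15 points, triplicates.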

For assay [11] the target is unchanged. The assay is described as follows: qHTS assay to identify small molecule agonists of the thyrotropin-releasing hormone receptor (TRHR) signaling pathway (AID 1346891; calls by dose curve;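 note: HEK293 cells expressing TRHR with calcium dye readout; series mostly up to about 58 µM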). Put shortly:
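HEK293/TRHR cells, 1500 per well, 18 h 37 °C; Ca dye 2 h 37 °C; pin-tool compound addition (agonist mode); kinetic fluorescence 3 min, 1 s reads; 15 concentrations, triplicate.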

A short description of assay [12]: Human pregnane X receptor (PXR) small molecule agonists, qHTS cell viability counter screen (AID 1346977). Note: nearly all actives have a fitted effect of over 50% in size. Summed up: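 Fluorescence read-out (CellTiter-Fluor) of viability in PXR-Luc HepG2 cells, multiplexed with the luciferase agonist read. Compounds in DMSO added after 5hr plating; 24hr total exposure at 37C, 5% CO2.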
Assay [13] can be described thus: Caspase-3/7 induction in HepG2 cells by small molecules, qHTS assay (AID 1346978). Note: nearly all actives have a fitted effect of over 15% in size. Note: potency is the fitted concentration of half-maximal effect. Summed up: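 Caspase-3/7 induction was measured by Caspase-Glo 3/7 luminescence (30 min, room temperature) after a 17 hr compound exposure of wild-type HepG2 cells seeded at 2,000 per well and pre-incubated 5 hr.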
Assay [14] can be described thus: Caspase-3/7 induction in CHO-K1 cells by small molecules, qHTS cell viability counter screen (AID 1346979). Note: nearly all actives have a fitted effect of over 35% in size. Note: potency is the fitted concentration of half-maximal effect. Summed up: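 CHO-K1 wt, 1,500 cells/well; 5hr pre-incubation 37C/5% CO2; compound pin transfer (DMSO); 16hr exposure; CellTiter-Fluor added, 1hr, fluorescence read.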
Assay [15] can be described thus: Caspase-3/7 induction in CHO-K1 cells by small molecules, qHTS assay (AID 1346980). Note: nearly all actives have a fitted effect of over 15% in size. Put shortly: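 Luminescent Caspase-Glo 3/7 read (30min, room temperature) quantified apoptosis induction. Cells were wild-type CHO-K1, treated with compound for 17hr at 37 C and 5% CO2.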
Assay [16] in a line: Caspase-3/7 induction in HepG2 cells by small molecules, qHTS cell viability counter screen (AID 1346981). Note: series mostly up to about 92 µM; nearly all actives have a fitted effect of over 30% in size. Put shortly: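 In this quantitative HTS counter screen, compounds delivered in DMSO were left on unmodified HepG2 cells for 16 hr at 37 C. Viability was then determined fluorometrically with CellTiter-Fluor, in parallel with caspase-3/7 induction in the same wells.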
The target in assay [17] is Nuclear receptor subfamily 1 group I member 2 (Homo sapiens) (UniProt O75469). Nature of the assay: Human pregnane X receptor (PXR) small molecule agonists, qHTS assay (AID 1346982). Note: nearly all actives have a fitted effect of over 35% in size. Note: potency is the fitted concentration of half-maximal effect. Put shortly:
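Reporter HepG2 cells expressing PXR-Luc are cultured in charcoal-stripped FBS (5%), treated with compounds for 24 hr at 37 C, and assayed by ONE-Glo luminescence after 30 min at room temperature.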

Assay [18] concerns the target Nuclear receptor subfamily 1 group I member 2 (Rattus norvegicus) (UniProt Q9R1A7). Nature of the assay: Rat pregnane X receptor (rPXR) activation by small molecules, qHTS assay (AID 1346983). Note: nearly all actives have a fitted effect of over 20% in size. Note: potency is the fitted concentration of half-maximal effect. The note with it: rPXR luciferase reporter cells, One-Glo luminescence, 24 h; max activation: stronger effect = higher value. Put shortly: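 Luminescent readout (One-Glo luciferase, 30 min room temperature) followed 24 hr compound treatment at 37 C of rPXR cells plated 2,000 per well and preincubated 5hr; qHTS format with compounds delivered in DMSO.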

Assay [19] deals with Nuclear receptor subfamily 1 group I member 2 (Homo sapiens) (UniProt O75469). The assay is described as follows: CYP3A4 induction through human pregnane X receptor (PXR) by small molecules, qHTS assay (AID 1346984). Note: nearly all actives have a fitted effect of over 40% in size. Summed up:
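Induction measured in HepG2-based DPX-2 cells co-expressing human PXR and a CYP3A4 promoter-driven luciferase. After a 24-hour compound exposure, cells received CYP3A4 luciferin substrate at 3uM final for 3 hours, and light output was then recorded.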

The target is the same in assay [20]. The assay is described as follows: Human pregnane X receptor (PXR) activation by small molecules, qHTS assay (AID 1346985). Note: nearly all actives have a fitted effect of over 40% in size. Summed up: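 DPX-2 cells (HepG2 co-transfected with a PXR response element and a CYP3A4-promoter luciferase construct) were seeded at 2,000 per well, rested 5 hr at 37C, then exposed to DMSO-dissolved compounds for 24 hr. Activation was read as luciferase luminescence.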

Molecules are shown by their SMILES. “And” between values parts separate entries of the source, which are not always exact repeats. Equal entries are not always repeated. Inconclusive results are not listed. More than one record can exist for a structure, and the calls need not agree. The source made the active and inactive calls. Unless noted, calls come from the whole dose curve; as a rule, active = well fitted curve in the direction sought with a large enough effect in the repeat runs; inconclusive = weak or mixed curves; inactive = no such curve, though single readings can be large; an effect the other way counts as inactive or inconclusive.
% is set by controls: 0 for no effect and ±100 for the full control effect.

Sequence of Progesterone receptor (Homo sapiens) (P06401 whole entry, looked up): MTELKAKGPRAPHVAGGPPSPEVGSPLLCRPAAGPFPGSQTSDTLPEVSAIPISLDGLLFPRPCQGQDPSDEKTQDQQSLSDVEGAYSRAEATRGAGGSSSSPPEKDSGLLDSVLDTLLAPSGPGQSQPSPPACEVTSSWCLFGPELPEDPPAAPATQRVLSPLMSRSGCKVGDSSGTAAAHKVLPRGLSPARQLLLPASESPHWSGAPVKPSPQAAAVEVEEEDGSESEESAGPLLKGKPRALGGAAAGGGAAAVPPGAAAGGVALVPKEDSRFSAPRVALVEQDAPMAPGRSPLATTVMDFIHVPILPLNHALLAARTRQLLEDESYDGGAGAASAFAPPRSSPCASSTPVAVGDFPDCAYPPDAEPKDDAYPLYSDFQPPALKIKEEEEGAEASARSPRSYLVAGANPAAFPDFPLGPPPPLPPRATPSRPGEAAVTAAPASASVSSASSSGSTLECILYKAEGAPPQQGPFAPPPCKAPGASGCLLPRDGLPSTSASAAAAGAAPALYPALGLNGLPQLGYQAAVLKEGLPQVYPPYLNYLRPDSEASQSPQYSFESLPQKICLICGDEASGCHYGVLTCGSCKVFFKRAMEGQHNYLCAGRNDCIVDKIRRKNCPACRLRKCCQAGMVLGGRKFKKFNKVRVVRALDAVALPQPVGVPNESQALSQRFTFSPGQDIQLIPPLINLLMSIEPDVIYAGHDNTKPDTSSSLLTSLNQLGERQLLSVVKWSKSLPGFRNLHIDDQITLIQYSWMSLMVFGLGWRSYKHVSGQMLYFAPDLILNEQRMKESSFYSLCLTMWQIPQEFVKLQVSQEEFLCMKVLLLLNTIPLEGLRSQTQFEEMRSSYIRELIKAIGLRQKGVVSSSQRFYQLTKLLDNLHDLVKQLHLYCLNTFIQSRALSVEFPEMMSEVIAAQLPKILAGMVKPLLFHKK
Sequence of Thyrotropin-releasing hormone receptor (Homo sapiens) (P34981 whole entry, looked up): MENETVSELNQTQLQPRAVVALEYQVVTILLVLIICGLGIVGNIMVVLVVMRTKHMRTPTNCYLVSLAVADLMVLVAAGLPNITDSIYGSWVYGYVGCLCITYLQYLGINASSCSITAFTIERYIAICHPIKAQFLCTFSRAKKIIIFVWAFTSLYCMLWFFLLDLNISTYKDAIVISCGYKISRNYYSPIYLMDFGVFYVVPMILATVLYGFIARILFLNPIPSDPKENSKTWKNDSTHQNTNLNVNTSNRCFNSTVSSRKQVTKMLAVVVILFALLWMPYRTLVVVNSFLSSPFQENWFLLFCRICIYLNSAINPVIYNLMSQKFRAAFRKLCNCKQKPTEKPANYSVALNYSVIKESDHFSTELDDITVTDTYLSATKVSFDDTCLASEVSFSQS
Sequence of Thyrotropin receptor (Homo sapiens) (P16473 whole entry, looked up): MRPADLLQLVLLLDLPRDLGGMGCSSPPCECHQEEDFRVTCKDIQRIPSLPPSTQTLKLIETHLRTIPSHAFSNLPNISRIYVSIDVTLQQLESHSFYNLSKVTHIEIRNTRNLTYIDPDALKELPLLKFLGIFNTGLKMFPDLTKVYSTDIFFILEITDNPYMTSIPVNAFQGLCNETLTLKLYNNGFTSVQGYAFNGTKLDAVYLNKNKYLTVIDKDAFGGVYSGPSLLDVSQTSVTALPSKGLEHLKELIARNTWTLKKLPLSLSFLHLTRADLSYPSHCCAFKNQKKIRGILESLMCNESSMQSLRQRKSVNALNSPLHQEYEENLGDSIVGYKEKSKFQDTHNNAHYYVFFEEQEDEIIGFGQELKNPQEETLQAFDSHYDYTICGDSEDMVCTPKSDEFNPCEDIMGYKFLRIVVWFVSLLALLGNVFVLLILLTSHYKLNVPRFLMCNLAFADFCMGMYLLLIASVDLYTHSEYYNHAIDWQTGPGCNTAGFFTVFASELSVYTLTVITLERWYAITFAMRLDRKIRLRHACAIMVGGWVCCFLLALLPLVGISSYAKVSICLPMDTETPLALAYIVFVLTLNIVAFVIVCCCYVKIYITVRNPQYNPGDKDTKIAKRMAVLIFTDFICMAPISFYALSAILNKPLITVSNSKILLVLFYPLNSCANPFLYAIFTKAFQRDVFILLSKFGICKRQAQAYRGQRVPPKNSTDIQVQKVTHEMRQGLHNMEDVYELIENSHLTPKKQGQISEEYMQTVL
Sequence of Nuclear receptor subfamily 1 group I member 2 (Rattus norvegicus) (Q9R1A7 whole entry, looked up): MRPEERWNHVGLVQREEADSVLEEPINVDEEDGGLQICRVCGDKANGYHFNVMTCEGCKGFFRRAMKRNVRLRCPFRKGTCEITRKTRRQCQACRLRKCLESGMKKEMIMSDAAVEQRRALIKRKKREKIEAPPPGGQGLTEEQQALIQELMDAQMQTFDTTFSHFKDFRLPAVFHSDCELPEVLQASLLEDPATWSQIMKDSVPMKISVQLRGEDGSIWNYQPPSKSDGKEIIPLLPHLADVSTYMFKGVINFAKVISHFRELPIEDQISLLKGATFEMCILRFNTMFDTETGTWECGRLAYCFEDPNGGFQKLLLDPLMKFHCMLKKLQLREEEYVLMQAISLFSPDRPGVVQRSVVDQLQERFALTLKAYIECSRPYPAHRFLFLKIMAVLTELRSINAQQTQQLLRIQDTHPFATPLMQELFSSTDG
Sequence of Nuclear receptor subfamily 1 group I member 2 (Homo sapiens) (O75469 whole entry, looked up): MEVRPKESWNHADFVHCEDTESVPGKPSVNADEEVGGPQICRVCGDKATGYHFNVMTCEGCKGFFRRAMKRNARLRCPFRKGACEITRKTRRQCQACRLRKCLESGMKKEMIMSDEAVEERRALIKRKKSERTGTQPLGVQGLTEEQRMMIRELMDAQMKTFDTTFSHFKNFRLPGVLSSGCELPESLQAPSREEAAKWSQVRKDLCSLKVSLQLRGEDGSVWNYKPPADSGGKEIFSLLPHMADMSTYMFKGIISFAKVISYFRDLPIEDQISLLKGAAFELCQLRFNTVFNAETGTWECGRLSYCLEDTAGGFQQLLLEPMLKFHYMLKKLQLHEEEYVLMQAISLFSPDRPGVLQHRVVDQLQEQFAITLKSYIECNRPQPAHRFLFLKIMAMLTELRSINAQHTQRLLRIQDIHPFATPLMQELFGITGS

For `COC(=O)c1ccc(O)cc1`, the call in assay [1], in assay [9], in [10] and in assay [15] was inactive. For the same compound, the Potency result in assay [2], in assay [3], in assay [4], in assay [5], in assay [6] and in assay [7] was “inactive” throughout. Besides, the Potency result in assay [8], in assay [11], in assay [12], in assay [13], in assay [14] and in assay [16] was “inactive” throughout. Moreover, the Potency entry in assay [17], in assay [19] and in assay [20] was “inactive” each time. Also, in [18], the max activation was -1.51% (inactive).

Turning to `COCCOCCOC`, the outcome in [1], in [9], in assay [10] and in assay [15] was inactive. For the same compound, the Potency entry in assay [2], in assay [3], in assay [4], in [5], in [6] and in assay [7] was “inactive” each time. The Potency entry in [8], in [11], in [12], in assay [13], in assay [14] and in [16] was “inactive” throughout. Moreover, the Potency in [17] is 61.3 µM (active) and inactive.

`COC1=CC(=O)C[C@@H](C)[C@]12Oc1c(Cl)c(OC)cc(OC)c1C2=O`: the call in assay [1], in assay [9] and in assay [10] was inactive. Moreover, the Potency entry in assay [2], in [3], in [5], in assay [6], in [7] and in assay [8] was “inactive” throughout. The Potency entry in assay [11], in [14] and in assay [16] was “inactive” each time. Moreover, the Potency is 27.1 µM (active) and 30.6 µM (active) in assay [4]; 24.1 µM (active) and 61.1 µM (active) in assay [13]; 28.2 µM (active) in [18].

`CC(=O)OC/C=C(C)/C=C/C=C(C)/C=C/C1=C(C)CCCC1(C)C`: the result in [1], in [9], in [10] and in assay [15] was inactive. For the same compound, the Potency result in assay [2], in assay [3], in assay [4], in assay [5], in [6] and in assay [7] was “inactive” in each case. The Potency entry in [8], in [11], in [12], in [13] and in assay [16] was “inactive” each time. Further, the Potency in [14] was 66.9 µM (active) and 68.6 µM (active) and inactive; in assay [17] it was 59.6 µM (active) and 34.4 µM (active) and 15 µM (active).

`NC(=O)c1ccc([N+](=O)[O-])cc1Cl`: the result in assay [1], in assay [9], in assay [10] and in [15] was inactive. For the same compound, the Potency entry in [2], in assay [3], in assay [4], in [5], in [6] and in assay [7] was “inactive” in each case. In addition, the Potency result in assay [8], in assay [11], in [12], in [13], in assay [14] and in [16] was “inactive” each time. For the same compound, the Potency result in assay [17], in assay [19] and in assay [20] was “inactive” in each case. In addition, in assay [18], the max activation was 2.53% (inactive).

`CCn1cc(C(=O)O)c(=O)c2ccc(C)nc21`: the compound was classed as inactive in assay [1], in assay [9] and in [10]. For the same compound, the Potency result in [2], in assay [3], in assay [4], in assay [5], in [6] and in assay [7] was “inactive” throughout. The Potency result in [8], in assay [11], in [12], in assay [13], in assay [14] and in [16] was “inactive” each time. For the same compound, in [17], the Potency entry is “inactive”.

As to `CCCCCCCC(=O)OCC(O)CO` (stereo not drawn), the call in [1], in assay [9] and in assay [10] was inactive. Also, the Potency result in assay [2], in [3], in assay [4], in [5], in [6] and in assay [7] was “inactive” in each case. Further, the Potency result in assay [8], in assay [11], in assay [13], in assay [14], in [16] and in [17] was “inactive” each time. Besides, the Potency entry in assay [19] and in [20] was “inactive” throughout. Also, in [18], the max activation was -5.07% (inactive).

Values taken from PubChem BioAssay (Tox21).
